Drawing on PubChem BioAssay (NCI), this text covers growth for 15 compounds.

Compounds without any hit were thinned out: in the full panel of roughly 83,000, 20% have a hit.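 In brief: 96-well plates, 48 h treatment, single concentration, percent growth endpoint.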 Values without a mark were called inactive. Calls of active or inactive are those of the source. Rule for the calls: active = growth percent below 10; inactive = the rest.

Common to all, as to assay: NCI-60 one-dose screen, 48 h (100 = growth as untreated, 0 = no growth, -100 = all killed)
Holding throughout (conditions): 10 µM unless noted

In assay [1] the test system is SR leukemia.
For assay [2], the system named is RPMI-8226 leukemia.
The test system of assay [3] is OVCAR-8 ovarian.
Assay [4] deals with OVCAR-5 ovarian.
Assay [5] has as its system OVCAR-4 ovarian.
The subject of assay [6] is IGROV1 ovarian.
The test system of assay [7] is OVCAR-3 ovarian.
For assay [8], the system named is HS 578T breast.
Assay [9] relates to NCI/ADR-RES ovarian.
Assay [10] has as its system SK-OV-3 ovarian.

As to `Clc1cc(Cl)c2nc(-c3ccc(-c4ccc(/C=N/NC5=NCCN5)cc4)s3)cn2c1`, the growth is 11.2% in assay [1]; 37.6% in [2]; 97.9% in assay [3]; 104% in assay [4]; 85.6% in assay [5]; 84.3% in [6]. Also, the growth in assay [7] was 97.9%; in assay [8] it was 86.6%; in [9] it was 97.7%.
With `CCN1CCN(CC(=O)N2c3cccc4cccc(c34)N(C(=O)CN3CCN(CC)CC3)C2c2cn(-c3ccccc3)nc2-c2cccc([N+](=O)[O-])c2)CC1`, the growth was -48% (active) in [1]; -39.3% (active) in assay [2]; -9.32% (active) in assay [3]; 1.54% (active) in [4]; 115% in assay [10]; -29.1% (active) in [6]. Besides, the figures for the growth in assay [7], in [8] and in assay [9] were -70.8% (active), 69.6% and 47.3%, respectively.
Turning to `CC1CN(c2oc(-c3ccccc3)nc2C#N)CC(C)O1` (configuration not stated), the growth in [1] is 102%; in assay [2], 104%; in [3] it was 102%; in [4], 102%; in [5] it was 99.4%; in assay [6] it was 97.7%. Also, the growth in assay [7] is 116%; in assay [8] it was 102%; in assay [9], 107%.
For `O=C(O)C1CCCCN1c1nc(Cl)nc(Cl)n1` (configuration not stated), the growth in assay [1] is 118%; in [2] it was 109%; in assay [3], 99.3%; in assay [4], 105%; in [10], 99.9%; in assay [6] it was 106%. Also, the growth was 108% in assay [7], 103% in [8] and 101% in assay [9].
Take `COc1ccc(C(=O)c2cc(OC)c(OC)c(OC)c2OC)cc1O`: the growth in assay [1] is 26.4%; in assay [2], 44.7%; in assay [3], 61.3%; in assay [4], 92.8%; in [10], 20.1%; in [6] it was 57.4%. For the same compound, the growth in assay [7] was -21.8% (active); in [8], 16.3%; in assay [9] it was -8.84% (active).
For the compound `CN(C)CCOC(=O)Nc1ccccc1Cl`, the growth in assay [1] is 104%; in assay [2], 93.1%; in [3], 109%; in assay [4] it was 121%; in [10], 115%; in [6] it was 106%. The growth was 121% in assay [7], 115% in [8] and 105% in [9].
For the compound `Cc1ccc(S(=O)(=O)n2cc(C(=O)C(=O)Nc3ccncc3)c3ccccc32)cc1`, the growth is 28.8% in assay [1]; 37.5% in assay [2]; 43.2% in assay [3]; 57.6% in assay [4]; 96.6% in [10]; 45.1% in assay [6]. In addition, the results for the growth in assay [7], in [8] and in assay [9] were -12.1% (active), 23.2% and 5.21% (active), respectively.
On to `Cc1ccc(-c2cc3nc(C(Cl)Cl)nc(-c4ccccc4C)n3n2)cc1`, for which the growth in assay [1] is 17.7%; in assay [2], 48.1%; in assay [3], 90.5%; in assay [4], 92.7%; in assay [5], 74.9%; in [6] it was 83.7%. Further, the growth in assay [7] was 22.4%; in assay [8] it was 82.2%; in assay [9], 60.3%.
With `Cc1cc(C2=NNC(=O)Cc3cc4c(cc32)OCCO4)cc(C)c1N`, the growth was 27.5% in assay [1]; 52.8% in assay [2]; 54.8% in assay [3]; 75.8% in assay [4]; 20.2% in [10]; 44.7% in assay [6]. Moreover, the figures for the growth in [7], in assay [8] and in assay [9] were -28.5% (active), 24.9% and -4.6% (active), respectively.
Turning to `CCCCCCCCC(C)OC(=O)c1nn(C(C)=O)c2ccccc12` (configuration not stated), the growth in [1] is 126%; in assay [2], 104%; in assay [3], 95.7%; in assay [4], 104%; in assay [10], 109%; in assay [6], 105%. Also, the growth was 110% in assay [7], 101% in assay [8] and 101% in assay [9].
Turning to `O=C(NS(=O)(=O)c1ccccc1)n1cc(-c2ccncc2)c(-c2ccc(Cl)c(O)c2)n1`, the growth in assay [1] was 97.2%; in assay [2] it was 97.4%; in assay [3], 105%; in assay [4] it was 116%; in [10], 102%; in [6], 96.8%. Also, the growth in [7] is 117%; in assay [8] it was 106%; in assay [9], 102%.
On to `COc1ccc2c(c1)C(c1cc(OC)c3c(c1)OCO3)C1=C(COC1=O)N2` (configuration not stated), for which the growth was 6.1% (active) in assay [1]; 22.1% in assay [2]; 19% in assay [3]; 41.2% in assay [5]; 16.2% in [10]; 28.8% in [6]. Further, the figures for the growth in [7], in assay [8] and in [9] were -44% (active), 21% and 2.82% (active), respectively.
Consider `O=S(=O)(c1ccc(OCCO)cc1)c1ccc(OCCO)cc1`, for which the growth in assay [1] is 99.4%; in [2], 81%; in [3], 102%; in assay [4], 101%; in assay [10], 118%; in [6] it was 87.5%. Besides, the growth in [9] is 103%.
On to `COC(=O)C(Sc1ccc(Cl)cc1)C1SC(=S)N(Cc2ccccc2)C1=O` (configuration not stated), for which the growth in [1] was 50.8%; in assay [2], 84.6%; in assay [3], 101%; in assay [4], 118%; in [10] it was 108%; in [7], 105%. In addition, the growth is 106% in assay [8] and 102% in assay [9].
On to `Cc1cc(C(C)(C)C)ccc1S`, for which the growth in assay [1] was 93.4%; in assay [2] it was 104%; in assay [3] it was 111%; in [5], 99.2%; in [10] it was 105%; in assay [6], 109%. Moreover, the growth in assay [7] was 111%; in assay [8], 101%; in assay [9], 112%.
